From PubChem BioAssay AID1159580 (chemical genetic matrix, 2015)
Screen size: about 5,500 compounds; about 2,000 (36%) were called active. Inconclusive results (about 18%) are left out. Cut-off read from the data, not from the text of the source: active = normalized growth mostly below about 0.91 (no sharp cut-off); inconclusive = no clear call, values can overlap the other calls; inactive = mostly above about 0.92. The list shows a part of the results.

Assay: chemical genetic growth profiling, strain panel (AID 1159580);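 note: tested at 20 µM; growth read once vehicle control cultures reached saturation at 30 °C; 1 = growth at the plate median or of vehicle wells; lower values mean less growth of the strain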
Conditions: S. cerevisiae deletion strains, growth OD

Measured: normalized growth

C=C1CCC(OC(C)=O)/C(C)=C/C[C@@H]2[C@@H]1CC2(C)C (some centres undefined)
inactive: locus YAL021C, strain ccr4, hits give low values 1.01 | locus YAL026C, strain drs2, hits give low values 1.01 | locus YAL030W, strain snc1, hits give low values 1.01 | locus YBL061C, strain skt5, hits give low values 1.01 | locus YBR009C, strain hhf1, hits give low values 1.01 | locus YBR021W, strain FUR4, hits give low values 1.02 | locus YBR023C, strain chs3, hits give low values 1.01 | locus YBR171W, strain sec66, hits give low values 1 | locus YBR229C, strain ROT2, hits give low values 1 | locus YBR231C, strain swc5, hits give low values 1.01 | locus YBR279W, strain paf1, hits give low values 1.01 | locus YCL011C, strain gbp2, hits give low values 1.02 | locus YCL016C, strain dcc1, hits give low values 1.01 | locus YCL029C, strain bik1, hits give low values 1.03 | locus YCL061C, strain MRC1, hits give low values 1.01 | locus YCL069W, strain vba3, hits give low values 1.01 | locus YCR088W, strain abp1, hits give low values 1.01 | locus YDL005C, strain med2, hits give low values 1.01 | locus YDL035C, strain GPR1, hits give low values 1.01 | locus YDL040C, strain nat1, hits give low values 1.01 | locus YDL074C, strain BRE1, hits give low values 1.02 | locus YDL101C, strain DUN1, hits give low values 1.02 | locus YDL185W, strain tfp1, hits give low values 1.03 | locus YDL192W, strain arf1, hits give low values 1.02 | locus YDR001C, strain nth1, hits give low values 1 | locus YDR069C, strain doa4, hits give low values 1.03 | locus YDR101C, strain arx1, hits give low values 0.983 | locus YDR137W, strain rgp1, hits give low values 0.929 | locus YDR159W, strain sac3, hits give low values 1.02 | locus YDR162C, strain NBP2, hits give low values 0.997 | locus YDR195W, strain ref2 1.02 | locus YDR297W, strain sur2, hits give low values 1.02 | locus YDR318W, strain mcm21, hits give low values 1.03 | locus YDR334W, strain swr1, hits give low values 1.01 | locus YDR335W, strain msn5, hits give low values 1.01 | locus YDR388W, hits give low values 1.02 | locus YDR392W, strain spt3, hits give low values 0.812 | locus YDR502C, strain sam2, hits give low values 1.03 | locus YEL003W, strain gim4, hits give low values 1.02 | locus YEL037C, strain rad23, hits give low values 1.01 | locus YEL061C, strain CIN8 (second series), hits give low values 1.02 | locus YER015W, strain faa2, hits give low values 1.01 | locus YER016W, strain bim1, hits give low values 1.01 | locus YER110C, hits give low values 1.03 | locus YER111C, strain swi4, hits give low values 1.01 | locus YER155C, strain BEM2 (second series), hits give low values 1.03 | locus YER155C, strain BEM2, hits give low values 1.02 | locus YER167W, strain BCK2, hits give low values 1.01 | locus YFR010W, strain ubp6, hits give low values 1.01 | locus YGL078C, strain dbp3, hits give low values 1.04 | locus YGL086W, strain mad1, hits give low values 1.01 | locus YGL167C, strain pmr1, hits give low values 1.02 | locus YGL173C, strain kem1, hits give low values 1.01 | locus YGL227W, strain vid30, hits give low values 1.03 | locus YGL240W, strain doc1, hits give low values 1.01 | locus YGL248W, strain PDE1, hits give low values 1.01 | locus YGL253W, strain hxk2, hits give low values 1.01 | locus YGR078C, strain PAC10, hits give low values 1.03 | locus YGR135W, strain pre9, hits give low values 1.05 | locus YGR252W, strain gcn5, hits give low values 1.05 | locus YHR013C, strain ard1, hits give low values 1 | locus YHR027C, strain rpn1, hits give low values 1.01 | locus YHR030C, strain SLT2, hits give low values 1.01 | locus YHR079C, strain IRE1 (second series), hits give low values 1.02 | locus YHR094C, strain hxt1, hits give low values 1.01 | locus YHR129C, strain ARP1, hits give low values 1.01 | locus YHR142W, strain chs7, hits give low values 0.987 | locus YHR200W, strain rpn10, hits give low values 1 | locus YIL066C, strain RNR3, hits give low values 1 | locus YIL073C, strain SPO22, hits give low values 1.06 | locus YIL125W, strain kgd1, hits give low values 1 | locus YIR030C, strain dcg1, hits give low values 1.02 | locus YJL092W, strain hpr5, hits give low values 1.01 | locus YJL095W, strain BCK1 (second series), hits give low values 1.01 | locus YJL095W, strain BCK1, hits give low values 1.02 | locus YJL115W, strain asf1, hits give low values 1.01 | locus YJL129C, strain trk1, hits give low values 0.976 | locus YJL134W, strain LCB3, hits give low values 1.01 | locus YJL154C, strain vps35, hits give low values 1.01 | locus YJL164C, strain tpk1, hits give low values 1.01 | locus YJL166W, strain qcr8, hits give low values 1 | locus YJL168C, strain set2, hits give low values 1.02 | locus YJL187C, strain SWE1 (second series), hits give low values 1.05 | locus YJL187C, strain SWE1, hits give low values 1.01 | locus YJR075W, strain HOC1, hits give low values 1.02 | locus YKL009W, strain mrt4, hits give low values 1 | locus YKL068W, hits give low values 1.01 | locus YKL085W, strain MDH1 (second series), hits give low values 1.02 | locus YKL085W, strain MDH1, hits give low values 1.02 | locus YKL160W, strain elf1, hits give low values 1 | locus YKL190W, strain CNB1, hits give low values 1.01 | locus YKR001C, strain vps1, hits give low values 0.996 | locus YKR026C, strain gcn3, hits give low values 0.987 | locus YKR091W, strain srl3, hits give low values 1.01 | locus YLL001W, strain dnm1, hits give low values 1.02 | locus YLL026W, hits give low values 1.02 | locus YLL041C, strain sdh2, hits give low values 1.01 | locus YLR027C, strain aat2, hits give low values 1 | locus YLR039C, strain RIC1, hits give low values 0.957 | locus YLR058C, strain SHM2, hits give low values 1 | locus YLR102C, strain apc9, hits give low values 1 | locus YLR221C, strain rsa3, hits give low values 1.01 | locus YLR258W, strain gsy2, hits give low values 1.01 | locus YLR262C, strain YPT6 (second series), hits give low values 0.905 | locus YLR262C, strain YPT6, hits give low values 0.932 | locus YLR268W, strain sec22, hits give low values 0.995 | locus YLR320W, strain mms22, hits give low values 0.972 | locus YLR342W, strain FKS1, hits give low values 1.01 | locus YLR357W, strain rsc2, hits give low values 1.01 | locus YLR370C, strain arc18, hits give low values 1.01 | locus YLR371W, strain rom2, hits give low values 1.03 | locus YLR384C, strain iki3, hits give low values 0.999 | locus YLR418C, strain cdc73, hits give low values 1.06 | locus YML016C, strain PPZ1, hits give low values 1.02 | locus YML032C, strain rad52, hits give low values 0.995 | locus YML120C, strain ndi1, hits give low values 1.02 | locus YML124C, strain tub3, hits give low values 1.01 | locus YMR058W, strain fet3, hits give low values 1.01 | locus YMR078C, strain ctf18, hits give low values 1.03 | locus YMR125W, strain sto1, hits give low values 1.02 | locus YMR129W, hits give low values 1.01 | locus YMR205C, strain PFK2, hits give low values 0.996 | locus YMR223W, strain ubp8, hits give low values 1.02 | locus YMR231W, strain pep5, hits give low values 1.01 | locus YMR307W, strain GAS1, hits give low values 0.973 | locus YNL067W, strain RPL9B, hits give low values 1.02 | locus YNL071W, strain lat1, hits give low values 0.99 | locus YNL209W, strain ssb2, hits give low values 1.02 | locus YNL233W, strain BNI4, hits give low values 1.04 | locus YNL248C, strain rpa49, hits give low values 0.997 | locus YNL250W, strain rad50, hits give low values 1.07 | locus YNL271C, strain bni1, hits give low values 1.01 | locus YNL298W, strain CLA4, hits give low values 1.01 | locus YNL307C, strain MCK1, hits give low values 1.02 | locus YNL322C, strain KRE1 (second series), hits give low values 1.02 | locus YNL322C, strain KRE1, hits give low values 1.01 | locus YNR049C, strain mso1, hits give low values 1.02 | locus YNR052C, strain pop2, hits give low values 1.03 | locus YOL012C, strain htz1 1.04 | locus YOL147C, strain pex11, hits give low values 1.02 | locus YOR001W, strain rrp6, hits give low values 1.02 | locus YOR061W, strain CKA2, hits give low values 1 | locus YOR069W, strain VPS5, hits give low values 1.01 | locus YOR070C, strain gyp1, hits give low values 1 | locus YOR080W, strain dia2, hits give low values 1.01 | locus YOR083W, strain WHI5, hits give low values 1.01 | locus YOR106W, strain vam3, hits give low values 0.994 | locus YOR136W, strain idh2, hits give low values 0.997 | locus YOR144C, strain elg1, hits give low values 1.01 | locus YOR184W, strain ser1, hits give low values 0.992 | locus YOR265W, strain rbl2, hits give low values 1.01 | locus YOR270C, strain vph1, hits give low values 0.909 | locus YOR290C, strain snf2, hits give low values 0.963 | locus YOR316C, strain cot1, hits give low values 1.02 | locus YPL051W, strain arl3, hits give low values 0.994 | locus YPL055C, strain LGE1, hits give low values 1.04 | locus YPL078C, strain atp4, hits give low values 1 | locus YPL106C, strain sse1, hits give low values 1.05 | locus YPL240C, strain hsp82, hits give low values 1.01 | locus YPR119W, strain clb2, hits give low values 1.01 | locus YPR141C, strain kar3, hits give low values 1.02 | locus YPR163C, strain tif3, hits give low values 1 | locus YPR167C, strain met16, hits give low values 1.02 | strain wtn01, hits give low values 1
